IDE exosite FP: insulin-degrading enzyme (human) exo-site inhibition; z-score at 20 µM; P14735; AID 1259349; purified IDE, FL-6b probe fluorescence polarization; active compounds read low; hit rate 6.3% among 17,000;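 active = z-score of -3 or lower, meaning strong loss of probe binding signal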;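 also: His-tagged human IDE residues 42-1019 made in E. coli with 30 nM FL-6b probe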
Target sequence (P14735 42-1019 limits assumed): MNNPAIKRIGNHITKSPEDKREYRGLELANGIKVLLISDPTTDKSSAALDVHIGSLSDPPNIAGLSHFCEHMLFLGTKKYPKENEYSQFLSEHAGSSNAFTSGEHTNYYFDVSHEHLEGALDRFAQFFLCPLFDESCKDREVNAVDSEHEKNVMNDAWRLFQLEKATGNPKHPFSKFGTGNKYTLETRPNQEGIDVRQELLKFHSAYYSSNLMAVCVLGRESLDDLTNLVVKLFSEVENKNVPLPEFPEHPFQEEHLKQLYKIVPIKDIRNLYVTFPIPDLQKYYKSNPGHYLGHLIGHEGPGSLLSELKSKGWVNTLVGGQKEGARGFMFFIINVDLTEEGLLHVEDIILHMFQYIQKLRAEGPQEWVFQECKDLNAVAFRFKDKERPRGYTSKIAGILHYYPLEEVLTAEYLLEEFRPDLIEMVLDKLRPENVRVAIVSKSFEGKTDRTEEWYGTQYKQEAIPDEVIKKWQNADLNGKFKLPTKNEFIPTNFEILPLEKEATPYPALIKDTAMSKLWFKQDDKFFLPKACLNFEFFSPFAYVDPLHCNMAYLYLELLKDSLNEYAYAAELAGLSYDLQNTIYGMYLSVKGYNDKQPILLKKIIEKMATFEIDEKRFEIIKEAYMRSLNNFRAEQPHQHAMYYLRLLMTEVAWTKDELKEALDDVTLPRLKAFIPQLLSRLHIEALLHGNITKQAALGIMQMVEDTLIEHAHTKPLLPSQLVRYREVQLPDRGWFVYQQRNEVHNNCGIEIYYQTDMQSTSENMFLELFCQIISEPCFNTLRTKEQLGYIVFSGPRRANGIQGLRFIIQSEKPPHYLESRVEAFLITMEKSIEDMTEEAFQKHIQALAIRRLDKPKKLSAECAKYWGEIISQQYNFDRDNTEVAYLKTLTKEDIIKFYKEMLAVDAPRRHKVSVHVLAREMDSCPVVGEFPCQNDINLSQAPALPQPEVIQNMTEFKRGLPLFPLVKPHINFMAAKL
Numbers without * were called inactive. The sample as a whole holds a higher share of hits than the screen did.

SMILES	IDE exosite FP
O=C(Cc1ccncc1)N1CCCCN2[C@H](C1)[C@H](c1ccc(C#CC3(O)CCCC3)cc1)[C@@H]2CO	4.4
O=C(Cc1ccccn1)N1CCCCN2[C@H](CO)[C@H](c3ccc(C#Cc4ccccc4)cc3)[C@H]2C1	-9.51*
CCCC#Cc1ccc([C@@H]2[C@H]3CN(C(=O)Cc4ccccn4)CCCCN3[C@H]2CO)cc1	-1.7
O=C(Cc1ccccn1)N1CCCCN2[C@@H](CO)[C@H](c3ccc(C#Cc4ccccc4)cc3)[C@@H]2C1	-7.32*
COc1ccc(C#Cc2ccc([C@@H]3[C@@H](CO)N4CCCCN(C(=O)Cc5cccnc5)C[C@H]34)cc2)cc1	-1.2
O=C(Cc1ccccc1)N1CCCCN2[C@H](CO)[C@@H](c3ccc(C#Cc4ccccc4)cc3)[C@H]2C1	0.705
O=C(Cc1ccccn1)N1CCCCN2[C@H](CO)[C@@H](c3ccc(-c4ccccc4)cc3)[C@H]2C1	-0.0967
O=C(Cc1ccccn1)N1CCCCN2[C@H](CO)[C@@H](c3ccc(C#Cc4ccccc4)cc3)[C@H]2C1	-0.973
O=C(Cc1ccccc1)N1CCCCN2[C@H](CO)[C@@H](c3ccc(C#Cc4ccccc4)cc3)[C@@H]2C1	-1.3
O=C(O)C[C@@H]1CC[C@H]2NC[C@H](O)COC[C@@H]2O1	0.271
O=C(Cc1ccncc1)N1CCCCN2[C@H](C1)[C@@H](c1ccc(C#CC3(O)CCCC3)cc1)[C@@H]2CO	1.11
CC(C)CC#Cc1ccc([C@@H]2[C@@H](CO)N3CCCCN(C(=O)Cc4ccccn4)C[C@@H]23)cc1	5.11
Cc1ccccc1-c1ccc([C@@H]2[C@H]3CN(C(=O)Cc4ccccn4)CCCCN3[C@H]2CO)cc1	-10.2*
O=C(Cc1ccccn1)N1CCCCN2[C@H](C1)[C@@H](c1ccc(-c3ccccc3F)cc1)[C@@H]2CO	-4.48*
COC(=O)[C@@H]1[C@@H](CO)[C@@H]2Cn3c(ccc(-c4cccc(F)c4)c3=O)[C@H]1N2Cc1ccncc1	-0.193
COCC#Cc1ccc([C@@H]2[C@@H](CO)N3CCCCN(C(=O)Cc4ccccn4)C[C@@H]23)cc1	-0.263
COc1cccc(-c2ccc([C@@H]3[C@@H](CO)N4CCCCN(C(=O)Cc5ccncc5)C[C@@H]34)cc2)c1	-2.33
COc1cccc(-c2ccc([C@@H]3[C@H](CO)N4CCCCN(C(=O)Cc5ccncc5)C[C@@H]34)cc2)c1	-3.86*
C/C=C/c1ccc([C@@H]2[C@@H](CO)N3CCCCN(C(=O)Cc4cccnc4)C[C@@H]23)cc1	0.0789
COc1ccccc1CN1[C@H](CO)[C@@H](c2ccccc2)C12CN(C(=O)Cc1ccccc1)C2	2.23
COc1cccc(-c2ccc([C@H]3[C@@H](CO)N4CCCCN(C(=O)Cc5ccncc5)C[C@@H]34)cc2)c1	1.12
COc1cccc(-c2ccc([C@H]3[C@H](CO)N4CCCCN(C(=O)Cc5ccncc5)C[C@@H]34)cc2)c1	-1.48
C/C=C/c1ccc([C@H]2[C@@H](CO)N3CCCCN(C(=O)Cc4ccncc4)C[C@@H]23)cc1	1.55
O=C([C@H]1N[C@H]2c3cccc(=O)n3C[C@H]2[C@@H]1CO)N1CCCCC1	0.868
O=C(Cc1cccnc1)N1CCCCN2[C@H](CO)[C@@H](c3ccc(/C=C/c4ccccc4)cc3)[C@@H]2C1	-8.82*
SMILES	IDE exosite FP
O=C(Cc1cccnc1)N1CCCCN2[C@H](CO)[C@@H](c3ccc(/C=C/c4ccccc4)cc3)[C@H]2C1	-9.36*
N#Cc1ccc(-c2ccc([C@@H]3[C@H](CO)N4CCCCN(C(=O)Cc5ccccc5)C[C@@H]34)cc2)cc1	1.36
COc1cccc(-c2ccc([C@@H]3[C@@H](CO)N4CCCCN(C(=O)Cc5ccncc5)C[C@H]34)cc2)c1	0.0789
O=C(Cc1ccccn1)N1CCCCN2[C@H](CO)[C@@H](c3ccc(C#Cc4ccccc4)cc3)[C@@H]2C1	-4.94*
N#Cc1cccc(-c2ccc([C@@H]3[C@@H](CO)N4CCCCN(C(=O)Cc5ccccc5)C[C@@H]34)cc2)c1	3.07
O=C(Cc1ccccn1)N1CCCCN2[C@H](C1)[C@H](c1ccc(-c3ccccc3)cc1)[C@@H]2CO	-2.35
COc1ccc(-c2ccc([C@H]3[C@H](CO)N4CCCCN(C(=O)Cc5ccccc5)C[C@@H]34)cc2)cc1	0.588
O=C(Cc1cccnc1)N1CCCCN2[C@H](CO)[C@H](c3ccc(/C=C/c4ccccc4)cc3)[C@H]2C1	-11.4*
O=C(Cc1ccccn1)N1CCCCN2[C@@H](CO)[C@H](c3ccc(-c4ccccc4)cc3)[C@@H]2C1	1.89
C/C=C/c1ccc([C@H]2[C@@H](CO)N3CCCCN(C(=O)Cc4ccncc4)C[C@H]23)cc1	0.653
COc1ccc(-c2ccc([C@H]3[C@@H](CO)N4CCCCN(C(=O)Cc5ccccc5)C[C@@H]34)cc2)cc1	0.578
O=C(Cc1ccncc1)N1CCCCN2[C@H](CO)[C@@H](c3ccc(C#Cc4ccccc4F)cc3)[C@H]2C1	-2.46
O=C(Cc1ccccc1)N1CCCCN2[C@H](CO)[C@H](c3ccc(C#CC4(O)CCCC4)cc3)[C@@H]2C1	1.67
O=C(Cc1ccccn1)N1CCCCN2[C@H](CO)[C@H](c3ccc(-c4ccccc4)cc3)[C@@H]2C1	-0.961
COc1ccc(C#Cc2ccc([C@@H]3[C@H](CO)N4CCCCN(C(=O)Cc5ccncc5)C[C@@H]34)cc2)cc1	3.78
C[C@@H]1CN([C@H](C)CO)C(=O)CCCn2cc(nn2)CO[C@@H]1CN(C)C(=O)Oc1ccc2ccccc2c1	0.152
COc1ccc(C#Cc2ccc([C@H]3[C@H](CO)N4CCCCN(C(=O)Cc5ccncc5)C[C@@H]34)cc2)cc1	-1.35
O=C(Cc1ccccn1)N1CCCCN2[C@@H](CO)[C@@H](c3ccc(Br)cc3)[C@@H]2C1	3.24
Cc1ccccc1-c1ccc([C@H]2[C@@H](CO)N3CCCCN(C(=O)Cc4ccccn4)C[C@@H]23)cc1	-5.7*
O=C1CNC[C@@H]2[C@H](c3ccc(Br)cc3)[C@@H](CO)N12	0.695
O=C(Cc1ccncc1)N1CCCCN2[C@H](CO)[C@H](c3ccc(C#Cc4ccccc4F)cc3)[C@H]2C1	-4.15*
O=C(Cc1cccnc1)N1CCCCN2[C@H](CO)[C@@H](c3ccc(C#CC4CCCC4)cc3)[C@@H]2C1	3.18
N#Cc1cccc(-c2ccc([C@@H]3[C@@H](CO)N4CCCCN(C(=O)Cc5ccccc5)C[C@H]34)cc2)c1	0.492
CN(C)CC#Cc1ccc([C@@H]2[C@H]3CN(C(=O)Cc4ccccn4)CCCCN3[C@H]2CO)cc1	0.567
COc1ccc(C#Cc2ccc([C@@H]3[C@H](CO)N4CCCCN(C(=O)Cc5cccnc5)C[C@@H]34)cc2)cc1	4.56
SMILES	IDE exosite FP
Cc1ccccc1-c1ccc([C@H]2[C@H]3CN(C(=O)Cc4ccccn4)CCCCN3[C@H]2CO)cc1	-0.983
O=C(Cc1ccncc1)N1CCCCN2[C@@H](CO)[C@@H](c3ccc(C#Cc4ccccc4F)cc3)[C@@H]2C1	-5.42*
OC[C@H]1Nc2ccc(C#Cc3cccnc3)cc2[C@H]2NCC[C@H]21	2.8
N#Cc1cccc(-c2ccc([C@H]3[C@H]4CN(C(=O)Cc5ccccc5)CCCCN4[C@H]3CO)cc2)c1	2.15
COc1ccc(-c2ccc([C@@H]3[C@H](CO)N4CCCCN(C(=O)Cc5ccccc5)C[C@@H]34)cc2)cc1	-3.14*
O=C(Cc1ccccn1)N1CCCCN2[C@H](CO)[C@@H](c3ccc(-c4ccc(F)cc4)cc3)[C@H]2C1	4.41
C/C=C/c1ccc([C@@H]2[C@H](CO)N3CCCCN(C(=O)Cc4cccnc4)C[C@@H]23)cc1	-0.605
